Source: PubChem BioAssay (NCATS)
Results filed as inconclusive are left out. Calls of active or inactive are those of the source. Calls follow the shape of the dose curve; as a rule, active = well fitted inhibition curve with a large enough effect; inconclusive = small, poorly fitted or top-dose-only effect; inactive = flat fitted curve, though single readings scatter.

target: Calcium and integrin-binding protein 1 (Homo sapiens) (UniProt Q99828); assay: Primary qHTS for Identification of Calcium Integrin Binding Protein 1 (CIB1) Competitor (AID 1508620); conditions: CIB1-GST / FITC-alphaIIb peptide fluorescence polarization; series mostly up to 114 µM; activity change, negative = inhibition: at the top concentration; also: top concentration of the series differs between compounds
Summary of the method: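 Fluorescence polarization competition: GST-tagged CIB1 (1 uM final) preincubated with compound 15 min at room temperature, then FITC-labelled alphaIIb peptide (100 nM final) added. After 15 min at room temperature, polarization read at Ex 480/Em 540.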
% is scaled to controls: 0 for no effect and ±100 for the full control effect.

Calcium and integrin-binding protein 1 (Homo sapiens), sequence (Q99828 whole entry, looked up): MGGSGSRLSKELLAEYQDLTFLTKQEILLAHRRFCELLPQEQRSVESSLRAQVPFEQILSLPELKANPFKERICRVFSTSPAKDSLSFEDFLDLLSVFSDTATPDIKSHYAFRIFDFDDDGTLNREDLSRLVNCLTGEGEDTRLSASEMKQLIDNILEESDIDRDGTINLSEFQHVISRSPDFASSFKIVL

For `O=C1COC2(CCN(S(=O)(=O)c3ccc(-c4ccc5cccnc5c4)cc3)CC2)CN1C1CC1`, which “activity change, negative = inhibition” value is on record?
The value was -1.58% (inactive).

Which “activity change, negative = inhibition” value does the source give for `C=C1CCCC2(C)CCC(C(C)(C)OC3OC(C)C(O)C(O)C3OC(=O)/C(C)=C\C)CC12` (configuration not stated) here?
Its value is -15.8% [at 57.7 µM] (inactive).

Which “activity change, negative = inhibition” value does the source give for `C=C1CC[C@@H](O)[C@]2(C)CC[C@H]3C(=C)C(=O)O[C@@H]3[C@@H]12` here?
Its value is -14.2% (inactive).

For `FC(F)(F)c1ccc(CNc2ccc(Cc3c[nH]c4ncc(Cl)cc34)cn2)cn1`, which “activity change, negative = inhibition” value is on record?
The value was -2.94% [at 57.7 µM] (inactive).

`C=C1C(=O)O[C@@H]2C3C(=C(C)[C@@H](O)[C@@H](OC(=O)/C(=C/C)COC(C)=O)[C@@H]12)C(=O)[C@H]1O[C@@]31C` (some centres not stated) was tested. Which “activity change, negative = inhibition” value did it give?
Its value is -2.57% [at 57.7 µM] (inactive).

For `Cc1cc(-c2cnc(N)c3c(-c4ccc5scnc5c4)csc23)n(C)n1`, which “activity change, negative = inhibition” value is on record?
Its value is 2.28% (inactive).

For `CCNC(=O)C#Cc1ccc2c(C(=Nc3ccc(CN(C)C)cc3)c3ccccc3)c(O)[nH]c2c1`, which “activity change, negative = inhibition” value is on record?
Its value is 3.07% [at 57.7 µM] (inactive).

Which “activity change, negative = inhibition” value does the source give for `CCC/C=C\C=C/CCc1cc(O)c([C@@H]2O[C@H](CO)[C@@H](O)[C@H](O)[C@H]2O)c(O)c1C(=O)OC` here?
Its value is 3.42% [at 57.7 µM] (inactive).

How did the “activity change, negative = inhibition” value turn out when `CC1CCC(=O)CC(SCC(O)C(=O)O)CCC(=O)O1` (configuration not stated) was run?
Its value is -3.62% (inactive).

For `CC(C)c1ccccc1OC(=O)NCCc1ccc2ccccc2c1`, which “activity change, negative = inhibition” value is on record?
Its value is -3.57% (inactive).

Which “activity change, negative = inhibition” value does the source give for `CC1=C(C(=O)Nc2cc(Cl)ccc2Cl)C(c2ccco2)C2=C(CCCC2=O)N1` (configuration not stated) here?
Its value is 1.52% (inactive).

For `COc1ccc(CCO[C@@H]2O[C@H](CO[C@H]3OC[C@](O)(CO)[C@H]3O)[C@@H](OC(=O)/C=C/c3ccc(O)c(O)c3)[C@H](O[C@@H]3O[C@@H](C)[C@H](O)[C@@H](O)[C@H]3O)[C@H]2O)cc1OC`, which “activity change, negative = inhibition” value is on record?
Its value is 1.27% [at 30.2 µM] (inactive).

For `CC(=O)OC1CC2(C)C(CCC(C)C23Cc2c(O)cc(CO)c(C=O)c2O3)C(C)(C)C1O` (configuration not stated), which “activity change, negative = inhibition” value is on record?
Its value is 1.28% [at 57.7 µM] (inactive).

For `C[C@H]1CC[C@@]2(OC1)O[C@H]1CC3[C@@H]4CC[C@@H]5C[C@@H](O[C@@H]6O[C@H](CO)[C@@H](O[C@@H]7O[C@H](CO[C@@H]8OC[C@@H](O)[C@H](O)[C@H]8O)[C@@H](O[C@@H]8O[C@H](CO)[C@H](O)[C@H](O)[C@H]8O)[C@H](O)[C@H]7O)[C@H](O)[C@H]6O)CC[C@]5(C)C4CC[C@]3(C)[C@H]1[C@@H]2C` (some centres not stated), which “activity change, negative = inhibition” value is on record?
The value was 5.09% [at 30.2 µM] (inactive).

`CC(=O)O[C@@H]1[C@H](O[C@@H]2O[C@@H](CO)[C@H](O)[C@H]2O)[C@@H](O[C@@H]2O[C@@H](C)[C@H](O[C@@H]3OC[C@@H](O)[C@H](O)[C@H]3O)[C@@H](O)[C@H]2O)[C@H](OC(=O)[C@]23CCC(C)(C)C[C@H]2C2=CCC4[C@@]5(C)CC[C@H](O[C@@H]6O[C@H](C(=O)O)[C@@H](O)[C@H](O)[C@H]6O[C@@H]6O[C@H](CO)[C@H](O)[C@H](O)[C@H]6O)[C@@](C)(C=O)C5CC[C@@]4(C)[C@]2(C)C[C@H]3O)O[C@@H]1C` (some centres not stated) was tested. Which activity change, negative = inhibition did it give?
Its activity change, negative = inhibition is 1.08% [at 12.4 µM] (inactive).

Which “activity change, negative = inhibition” value does the source give for `C=C1CC[C@@H]2[C@](C)(CO)[C@H](O)CC[C@@]2(C)[C@@H]1C/C=C1/C(=O)OCC1O` (some centres not stated) here?
Its value is 1.38% (inactive).

Which “activity change, negative = inhibition” value does the source give for `O=C(O)C1=CO[C@@H](O[C@@H]2O[C@H](CO)[C@@H](O)[C@H](O)[C@H]2O)[C@@H]2C(CO)=CC[C@H]12` here?
Its value is 3.35% [at 57.7 µM] (inactive).

How did the “activity change, negative = inhibition” value turn out when `CCOc1cc(C(C)(C)C)ccc1C1=NC(C)(c2ccc(Cl)cc2)C(C)(c2ccc(Cl)cc2)N1C(=O)N1CCN(CCCS(C)(=O)=O)CC1` (configuration not stated) was run?
The value was -10.6% (inactive).

With `Nc1c(S(=O)(=O)c2ccccc2)c2nc3ccccc3nc2n1-c1ccc(F)cc1` as the compound, how does the “activity change, negative = inhibition” value read?
The value was 2.6% (inactive).

`COc1cc(N2CCC(N3CCN(C)CC3)CC2)ccc1Nc1ncc(Cl)c(Nc2ccccc2P(C)(C)=O)n1` was tested. Which “activity change, negative = inhibition” value did it give?
Its value is 2.61% (inactive).

For `C/C(=C/C=C\C=C\Cc1cnco1)[C@@H](O)C(C)(C)C(N)=O`, which “activity change, negative = inhibition” value is on record?
Its value is 5% (inactive).

How did the “activity change, negative = inhibition” value turn out when `C=C[C@]1(C)C[C@H](O)[C@H]2C(=C)C(=O)O[C@@H]2[C@H]1C(=C)CO` was run?
The value was -7.99% (inactive).

With `C/C(=N\N=C(N)N)c1cc(NC(=O)CCCCCCCCC(=O)Nc2cc(/C(C)=N/N=C(N)N)cc(/C(C)=N/N=C(N)N)c2)cc(/C(C)=N/N=C(N)N)c1` as the compound, how does the “activity change, negative = inhibition” value read?
Its value is 75.8% (inactive).

Which “activity change, negative = inhibition” value does the source give for `CC[C@@H](C)[C@@H]1OC2(C=C[C@H]1C)C[C@@H]1C[C@H](C/C=C(\C)[C@H](O[C@H]3C[C@H](OC)[C@H](O[C@H]4C[C@H](OC)[C@H](NC(C)=O)[C@H](C)O4)[C@H](C)O3)[C@H](C)/C=C/C=C3\CO[C@H]4[C@H](O)C(C)=C[C@@H](C(=O)O1)[C@@]34O)O2` (some centres not stated) here?
The value was 0.525% [at 57.7 µM] (inactive).

How did the “activity change, negative = inhibition” value turn out when `C=C(NC(=O)C(=C)NC(=O)c1csc(C2=NC3c4csc(n4)C4NC(=O)c5csc(n5)C(C(C)(O)C(C)O)NC(=O)C5CSC(=N5)/C(=C/C)NC(=O)C(C(C)O)NC(=O)c5csc(n5)C3(CC2)NC(=O)C(C)NC(=O)C(=C)NC(=O)C(C)NC(=O)C(C(C)CC)NC2C=Cc3c(C(C)O)cc(nc3C2O)C(=O)OC4C)n1)C(N)=O` (configuration not stated) was run?
Its value is 6.72% (inactive).

`CC1=CC2/C=C(\C)CCC(O)C(=O)C(O)CC(=O)C23C(=O)NC(CC(C)C)C3C1C` (configuration not stated) was tested. Which “activity change, negative = inhibition” value did it give?
The value was -0.929% [at 57.7 µM] (inactive).

`C=C1/C(=C/C=C2\CCC[C@]3(C)[C@@H]([C@H](C)/C=C/[C@H](O)C4CC4)CC[C@@H]23)C[C@@H](O)C[C@@H]1O` was tested. Which “activity change, negative = inhibition” value did it give?
Its value is 0.681% (inactive).
